Measured values from PubChem BioAssay (NCI).
Compounds without any hit were thinned out: in the full panel of roughly 83,000, 20% have a hit.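 Note: values are percent growth. 100 is the growth of untreated cells, values between 100 and 0 indicate rising inhibition; between -100 and 0 indicates cell death.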 The source made the active and inactive calls. The calls were made as follows: active = growth percent below 10; inactive = the rest.

Tested on: 786-0 renal
Assay: NCI-60 one-dose screen, 48 h (100 = growth as untreated, 0 = no growth, -100 = all killed)
Settings: 10 µM unless noted

Structure (SMILES)	growth
O=C(/C=C/Nc1ccc2oc(=O)ccc2c1)c1cc2cc(Br)ccc2oc1=O	103% (inactive)
O=C(Cn1c(/C=C/c2ccccc2)nc2ccccc2c1=O)Nc1ccc(Cl)cc1	-48.9% (active)
CC(C)CCNC(=O)N/C(N)=N/c1nc2ccccc2s1	80.9% (inactive)
Cn1cc(-c2cc(N)n3nc(-c4c[nH]c5ccccc45)cc3n2)c2cccnc21	-81.3% (active)
CN(C)c1nc(NCCNS(=O)(=O)c2ccc(C(=O)/C=C/c3ccc(Cl)cc3)cc2)nc(Nc2ccc(F)cc2)n1	-86% (active)

Tested on: COLO 205 colon
Assay: as above
Settings: 10 µM unless noted

Structure (SMILES)	growth
CN(C)c1nc(NCCNS(=O)(=O)c2ccc(C3=Nc4c(N)nc(N)nc4NC(c4ccc(C(F)(F)F)cc4)C3)cc2)nc(Nc2ccc(F)cc2)n1 (stereo not drawn)	-83.5% (active)
COc1ccc(-c2nc3cc(C)ccc3n2CC(=O)N=Nc2c(O)[nH]c3ccccc23)cc1	7.85% (active)
NS(=O)(=O)c1ccc(CCNC(=O)CSc2ccc(-c3ccc(Br)cc3)nn2)cc1	83.6% (inactive)
O=C(COc1ccc2c(c1)CCCC(=O)N2)NCc1ccccc1	106% (inactive)
CC1=C(C#N)C2=NNCC(c3ccccc3)=NN2C(c2ccccc2)=C1	113% (inactive)
CC1CCCCN1CCCNC(=O)N/C(N)=N/c1nc2ccccc2s1 (stereo not drawn)	-58.6% (active)
Cc1nc(Nc2ccccn2)sc1C(=O)CC(SCC(=O)Nc1ccc(Cl)cc1)c1ccccc1F (stereo not drawn)	-49.7% (active)
CCCSc1nc(Nc2ccc(S(N)(=O)=O)cc2)c(C#N)c(-c2cc(OC)c(OC)c(OC)c2)n1	8.62% (active)
Clc1cccc(N/N=C/c2c[nH]c3ccc(Br)cc23)n1	31.9% (inactive)
Cc1ccc(S(=O)(=O)c2nc(S(=O)(=O)c3ccc(C)cc3)c(N3CCN(C)CC3)s2)cc1	78% (inactive)
COc1c(F)ccc(C(=O)Nc2ccc3nc(NC(=O)C4CCCN(S(=O)(=O)c5ccc(C(F)(F)F)cc5)C4)sc3c2)c1F (stereo not drawn)	84.2% (inactive)
COc1ccc(-c2ccnc(SCc3cc4ccccc4[nH]c3=O)n2)cc1	77.5% (inactive)
Cc1ccc(C2=NN(c3nc(-c4cc5ccccc5oc4=O)cs3)C(c3ccc(C)cc3)C2)cc1 (stereo not drawn)	111% (inactive)
COc1c(F)ccc(C(=O)Nc2ccc3nc(NC(=O)C4CCCN(S(=O)(=O)c5cccc(C(F)(F)F)c5)C4)sc3c2)c1F (stereo not drawn)	84.6% (inactive)
Cc1ccc(S(=O)(=O)c2nc(S(=O)(=O)c3ccc(C)cc3)c(Cl)s2)cc1	-78.6% (active)
COc1ccc2c(c1)c(-c1cc3nc(-c4cn(C)c5ncc(Br)cc45)cc(N)n3n1)cn2C	-74.6% (active)
COc1cccc(-c2nc(Nc3ccc(S(N)(=O)=O)cc3)c3ccccc3n2)c1	27.8% (inactive)
CCS(=O)(=O)N1CCCC(C(=O)Nc2nc3ccc(NC(=O)c4ccc(F)c(OC)c4F)cc3s2)C1 (stereo not drawn)	54.3% (inactive)
C=C1CCC2C3(C)COC(c4ccccc4)OC3CCC2(C)C1CC(Sc1ccccc1)C1=CCOC1=O (stereo not drawn)	71.3% (inactive)

Structure (SMILES)	growth
Cc1cccc(-c2nc(Nc3cccc(S(N)(=O)=O)c3)c3ccccc3n2)c1	51.9% (inactive)
Brc1ccc(-c2n(Cc3ccc4ccccc4c3)c(-c3ccccc3)c(-c3ccccc3)[n+]2Cc2ccc3ccccc3c2)cc1	-78.2% (active)
Cc1cc2nc3c([nH]c2cc1C)c1ccc(=O)cc1n3CCN(C)C	10.8% (inactive)
N=C1N=C(SCc2nc3ccccc3[nH]2)NC(=O)/C1=C/c1ccc(Cl)cc1	110% (inactive)
COc1c(F)ccc(C(=O)Nc2ccc3nc(NC(=O)C4CCCN(S(=O)(=O)c5ccc(Br)c(F)c5)C4)sc3c2)c1F (stereo not drawn)	81.8% (inactive)
C=C1CC[C@@H]2[C@]3(C)COC(c4cn[nH]c4-c4ccc(Br)cc4)O[C@@H]3CC[C@@]2(C)[C@@H]1C/C=C1/C(=O)OCC1O (stereo partly drawn)	-54.6% (active)
Cc1ccc2c(c1)nc(-c1ccccc1)n2CC(=O)N=Nc1c(O)[nH]c2ccc(Br)cc12	-63% (active)
Cn1nc(C(F)(F)F)cc1-c1cc(Cl)c(COc2ccc(Cl)cc2)c(-c2ccc(Cl)c(C(F)(F)F)c2)c1O	-83.2% (active)
Cc1occc1C(=O)NN1C(=O)/C(=C/C=C/c2ccc([N+](=O)[O-])o2)SC1=S	-75.3% (active)
O=c1cc(-c2ccccc2)oc2cc(OCCCC[P+](c3ccccc3)(c3ccccc3)c3ccccc3)cc(O)c12	-56.3% (active)
COc1c(F)ccc(C(=O)Nc2ccc3nc(NC(=O)C4CCCN(S(=O)(=O)c5cccc(Br)c5)C4)sc3c2)c1F (stereo not drawn)	86.4% (inactive)
C=C1CC[C@@H]2[C@]3(C)COC(c4cn[nH]c4-c4ccc(F)cc4)O[C@@H]3CC[C@@]2(C)[C@@H]1C/C=C1/C(=O)OCC1O (stereo partly drawn)	-39.4% (active)
CCCCCCCS(=O)(=O)N1CCCC(C(=O)Nc2nc3ccc(NC(=O)c4ccc(F)c(OC)c4F)cc3s2)C1 (stereo not drawn)	82.9% (inactive)
C=C1CCC2C3(C)COC(c4ccccc4)OC3CCC2(C)C1CC(NCc1ccccc1)C1=CCOC1=O (stereo not drawn)	88.3% (inactive)
O=C(/C=C/Nc1ccc2oc(=O)ccc2c1)c1cc2cc(Br)ccc2oc1=O	131% (inactive)
O=C(Cn1c(/C=C/c2ccccc2)nc2ccccc2c1=O)Nc1ccc(Cl)cc1	78.4% (inactive)
CC(C)CCNC(=O)N/C(N)=N/c1nc2ccccc2s1	103% (inactive)
Cn1cc(-c2cc(N)n3nc(-c4c[nH]c5ccccc45)cc3n2)c2cccnc21	40.2% (inactive)
CN(C)c1nc(NCCNS(=O)(=O)c2ccc(C(=O)/C=C/c3ccc(Cl)cc3)cc2)nc(Nc2ccc(F)cc2)n1	-82.9% (active)
